Records with an inconclusive call do not appear. Entries that show only a call come without a potency. Calls of active or inactive are those of the source. Calls come from the whole dose curve; as a rule, active = well fitted activation curve with a large enough effect; inconclusive = small, poorly fitted or top-dose-only effect; inactive = flat fitted curve, though single readings scatter.
Potency is the fitted concentration of half-maximal effect.

A short description of this experiment: qHTS for Inhibitors of Cell Surface uPA Generation: FP59 Counterscreen for Cherry-picked Compounds. Particulars: FP59 anthrax toxin cytotoxicity counterscreen, cells; series mostly up to 115 µM. In general terms: qHTS replaces the single test concentration by a dilution series.
Turning to `Cc1cccc(N2C(=O)c3cccc(Oc4ccc(Cl)cc4)c3C2=O)c1`, the Potency result is “inactive”.
The same measure for `CS(=O)(=O)c1ccc(Cl)c(NC(=O)COC(=O)CNC(=O)c2cccs2)c1`: “inactive”; for `Cc1cccc(CCNC(=O)Cc2ccc(NC3=NC4CS(=O)(=O)CC4S3)cc2)c1` (centres undefined): “inactive”; for `O=C(/C=C/c1cccc(Oc2ccccc2)c1)N1CCOCC1`: “inactive”.
The same measure for `O=C(O)c1ccc(-c2ccc(/C=C3\NC(=O)N(Cc4ccc(Cl)cc4)C3=O)o2)cc1`: “inactive”.
The same measure for `COCCn1c(SCC(=O)Nc2ccc(F)cc2)nc2ccccc2c1=O`: “inactive”.
With `CCCCN(C(=O)c1cnccn1)c1c(N)n(CCC)c(=O)[nH]c1=O`, the Potency result is “inactive”.
The same measure for `Cc1ccc(C(=O)NNC(=O)CNc2cccc(Cl)c2)cc1`: “inactive”; for `O=C(C[C@H]1C[C@H](C(=O)N2CCOCC2)[C@@]2(CCC3CCCC3)c3[nH]c4cc(-c5ccco5)ccc4c3CCN2C1=O)NCc1cccc(C(F)(F)F)c1`: “inactive”.
In the case of `CC(C)(O)C#Cc1ccc(C(=O)N2CCCC(CCC(=O)NCc3ccccc3F)C2)cc1` (centres undefined), the Potency entry is “inactive”.
The same measure for `COc1ccc(-c2sc3ccccc3c2C#CCO)cc1`: “inactive”; for `COc1ccc(C2=NS(=O)(=O)N(C)C(C(=O)NCc3ccccn3)=C2)cc1`: “inactive”.
The entry for `Cc1ccc(N2C(=O)CC(N3CCN/C3=C3\CC/C(=C\c4ccccc4)C3=O)C2=O)cc1` (centres undefined) is “inactive”.
The same measure for `COc1cc(C(C)=O)ccc1OCc1cn(CC(=O)c2ccc(O)cc2)nn1`: “inactive”.
Take `COc1ccc(Nc2nc(-c3ccccc3)c(C(=O)Nc3cccnc3)s2)cc1`: the Potency entry is “inactive”.
The entry for `O=C(COC(=O)/C=C/c1cccc(F)c1)Nc1ccccc1` is “inactive”.
The same measure for `Cc1cc(C)n(-c2cc(C(=O)O)cc(C(=O)O)c2)n1`: “inactive”; for `CC1CCCN(C(=O)c2ccc(CNc3c(N4CCCCC4)c(=O)c3=O)cc2)C1` (centres undefined): “inactive”.
The same measure for `CCCOc1ccc(CC2CCC(=O)NC2=O)cc1` (centres undefined): “inactive”; for `COCCN(C(=O)c1ccc(OC2CCN(S(=O)(=O)N(C)C)CC2)cc1)C(C)C`: “inactive”; for `COc1cc(/C=N/NC(=O)c2ccncc2)ccc1O`: “inactive”.
As to `CC(C)C1Oc2ccccc2N(CC(=O)NC2CCCCC2)C1=O` (centres undefined), the Potency is 58.5 µM (active).
The same measure for `O=C(c1cc([N+](=O)[O-])cc([N+](=O)[O-])c1)N(c1ccccn1)c1ccccn1`: “inactive”; for `COCCNC(=O)COCc1cc(-c2ccc3c(c2)OCO3)on1`: “inactive”.
As to `NC(=O)CC[C@H](NC(=O)c1ccc(F)cc1)C(=O)OCC(=O)Nc1c(F)c(F)c(F)c(F)c1F`, the Potency result is “inactive”.
The same measure for `Cc1cc(N)n(Cc2ccc(Cl)cc2)n1`: “inactive”; for `O=C(NCCOc1ccc(F)cc1)C1CCN(S(=O)(=O)c2ccccc2)CC1`: “inactive”.
The same measure for `CCNC(=S)NNC(=O)c1ccncc1`: “inactive”; for `CCN(CC)CC(=O)Nc1sc2c(c1C(=O)c1ccccc1OC)CCC2`: 16.5 µM (active); for `CC(C)NC(=O)NC(=O)CN1C(=O)NC(Cc2c[nH]c3ccccc23)C1=O` (centres undefined): “inactive”.
The same measure for `COc1cc(CNCc2ccc3c(c2)OCO3)c([N+](=O)[O-])cc1OC`: “inactive”.
Regarding `CCCCn1c(N)c(N(Cc2ccccc2OC)C(=O)COc2ccc(C)cc2)c(=O)[nH]c1=O`, the Potency result is “inactive”.
The entry for `O=C1OCC/C1=C\c1ccc(O)cc1` is “inactive”; for `CCOC(=O)CN1C(=O)N[C@@H](c2ccccc2)C(C(C)=O)=C1C` it is “inactive”; for `C/C(=N\NC(=O)c1cccc([N+](=O)[O-])c1)c1cccnc1` it is “inactive”.
The same measure for `COc1cc(F)ccc1S(=O)(=O)n1c(C)nc2ccccc21`: “inactive”; for `Cc1cccc(NC(=O)c2cc3c(=O)n4ccccc4nc3s2)c1`: “inactive”.
On to `C=C(C(=O)O)C1CCC2(C)CCCC(C)(O)C2C1` (centres undefined), for which the Potency result was “inactive”.
The entry for `O=C(NCC1CCCO1)c1c(O)c2cccc3c2n(c1=O)CCC3` (centres undefined) is “inactive”.

The values above are taken from PubChem BioAssay AID720517 (National Center for Advancing Translational Sciences (NCATS), 2013).
